Screening data as filed in PubChem.
Sampled rows, rich in hits. Any-hit rate of the full collection: about 10%.
HEK293 tox: Cytotoxic Profiling in HEK 293 Cell Line of Diverse Libraries Using Quantitative High-Throughput Screening | Potency, µM (highest dose often 115 µM), usual class: inhibitors | 94,000 compounds, 6.6% hits | HEK 293 viability, ATP luminescence (CellTiter-Glo), 48-72 h; also: nearly all actives have a fitted effect of over 60% in size
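Luminescence from cellular ATP, measured with CellTiter-Glo, indicates HEK 293 viability. Cells plated at 250 cells/well are treated with compound for 48 or 72 hr at 37 degree Celsius before reagent addition.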
hNpr1 antagonist: Natriuretic polypeptide receptor (hNpr1) antagonism - Primary qHTS; Atrial natriuretic peptide receptor 1 (Homo sapiens), P16066; HEK293 hNpr1 GloSensor cGMP, ANP-stimulated luminescence; Potency, µM (top dose mostly 46.3 µM), usual class: inhibitors; 76,000 compounds, 1.6% hits; AID 1347048, 2019; calls by dose curve; also: nearly all actives have a fitted effect of over 60% in size
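Compound pre-incubated 30 min at room temperature on GloSensor-loaded HEK293 cells stably carrying hNpr1 and the pGS-40F cGMP biosensor. Stimulation uses hNppA at 0.1 nM final; luminescence is taken at baseline and 20 min post-agonist.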
GPT2 inhibitor: Primary qHTS assay for inhibitors of Glutamate pyruvate transaminase 2 (GPT2) | Alanine aminotransferase 2 (Homo sapiens), Q8TD30 | Recombinant GPT2, coupled pyruvate oxidase/HRP Amplex Red fluorescence | Potency, µM (series often up to 57.7 µM), most hits filed as inhibitors | 100,000 compounds, 0.25% hits | AID 1671188, 2021; also: nearly all actives have a fitted effect of over 60% in size
Target sequence (Q8TD30 whole entry, looked up): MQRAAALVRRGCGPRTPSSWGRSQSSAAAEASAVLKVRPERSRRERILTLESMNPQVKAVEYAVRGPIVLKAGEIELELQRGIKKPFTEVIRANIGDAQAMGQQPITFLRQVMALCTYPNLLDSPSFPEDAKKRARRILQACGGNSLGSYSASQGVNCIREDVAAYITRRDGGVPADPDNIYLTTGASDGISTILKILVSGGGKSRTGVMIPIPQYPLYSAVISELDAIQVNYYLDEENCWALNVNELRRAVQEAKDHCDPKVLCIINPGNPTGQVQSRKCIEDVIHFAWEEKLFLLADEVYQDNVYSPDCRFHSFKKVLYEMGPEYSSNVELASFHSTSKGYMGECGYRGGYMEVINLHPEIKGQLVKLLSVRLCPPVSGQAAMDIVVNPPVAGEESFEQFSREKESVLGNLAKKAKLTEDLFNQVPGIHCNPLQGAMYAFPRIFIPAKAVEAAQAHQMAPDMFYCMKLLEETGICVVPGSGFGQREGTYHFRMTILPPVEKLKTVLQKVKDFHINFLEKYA
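Fluorescence read-out: pyruvate from GPT2 turnover coupled to pyruvate oxidase, HRP and Amplex Red (0.2mM ThPP, 0.2U/mL PO and HRP, 50uM Amplex final). Substrates 250uM a-KG, 2mM L-alanine; enzyme 10ng/uL; 30 min RT.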
Luciferase inh: Firefly luciferase inhibition profiling of diverse chemical library using quantitative high-throughput screening. AID 1347043, 2019. 76,000 compounds, 2.5% hits. purified P. pyralis luciferase, luminescence, biochemical. Luciferin 4-monooxygenase (Photinus pyralis), P08659. Potency, µM (highest dose often 115 µM), most hits filed as inhibitors; also: nearly all actives have a fitted effect of over 65% in size
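Purified P. pyralis luciferase (10nM final) in 50mM Tris acetate pH 7.5, 10mM Mg acetate, 0.01% Tween-20, 0.05% BSA with 10uM D-luciferin and 10uM ATP. Compounds titrated qHTS. Luminescence imaged on CCD.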
NIH3T3 tox: Cytotoxic Profiling in NIH 3T3 Cell Line of Diverse Libraries Using Quantitative High-Throughput Screening | Potency, µM (doses to about 96.7 µM), hits mostly inhibitors | AID 1345082, 2018 | 94,000 compounds, 4.3% hits | NIH 3T3 viability, CellTiter-Glo ATP luminescence, 48-72 h; also: nearly all actives have a fitted effect of over 55% in size
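ATP-dependent luminescence (CellTiter-Glo) served as the viability signal for NIH 3T3 cells treated with compound for 48 or 72 hr at 37 °C.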
Large screens that a line does not name were inactive. Unless noted, calls follow the shape of the dose curve; as a rule, active = well fitted curve in the direction sought with a large enough effect; inconclusive = small, poorly fitted or top-dose-only effect, or another doubt; inactive = no such curve, though single readings can be large; an effect the other way counts as inactive or inconclusive.

O=C(C1CCCC1)N1CC2(CCN(CC3CC3)C2)Cc2ccccc21 (centres undefined)	HEK293 tox 25µM, GPT2 inhibitor inconclusive, NIH3T3 tox 45µM (no result: hNpr1 antagonist, Luciferase inh)
CC(=O)c1c(O)cc(O[C@@H]2O[C@H](CO)[C@@H](O)[C@H](O)[C@H]2O)cc1O	none (no result: HEK293 tox, hNpr1 antagonist, Luciferase inh, NIH3T3 tox)
CN(C)c1ncc2c(n1)C(C)(C(=O)Nc1ccccc1F)CCC2 (centres undefined)	HEK293 tox 100µM, NIH3T3 tox inconclusive
CC(C)NC(=O)c1nc(-c2ccc(Cl)nc2)c2ccccn12	HEK293 tox inconclusive, NIH3T3 tox 35µM (no result: hNpr1 antagonist, Luciferase inh)
CS(=O)(=O)N1CCCN(C(=O)CCc2c[nH]c3ccccc23)CCNC(=O)CC1c1ccccc1 (centres undefined)	none
Cc1ccc2c(C)c(C(=O)N(C)CCOc3ccccc3)oc2c1C	HEK293 tox inconclusive, GPT2 inhibitor inconclusive, Luciferase inh 40µM
Fc1ccc(CCNc2nccc(-c3cccnc3)n2)cc1	HEK293 tox inconclusive, Luciferase inh inconclusive, NIH3T3 tox inconclusive
Fc1cccc(-c2cnc([C@@H]3COCCN3Cc3ccc(Cl)cc3)[nH]2)c1	HEK293 tox 79µM, hNpr1 antagonist inconclusive, NIH3T3 tox inconclusive
Cn1cc(CN2CC[C@H](c3nc4ccccc4[nH]3)C2)c2ccccc21	HEK293 tox 50µM, NIH3T3 tox inconclusive
CCCOc1cccc(-c2nc(C(=O)NCC)cs2)c1	HEK293 tox 32µM, NIH3T3 tox inconclusive
Cn1ncc2c(C(=O)N3CCN(Cc4ccccc4)CC3)cc(-c3ccccc3F)nc21	HEK293 tox 39.8µM, NIH3T3 tox inconclusive (no result: hNpr1 antagonist, GPT2 inhibitor, Luciferase inh)
COc1cc(F)c(F)c(Nc2ccc(I)cc2F)c1NS(=O)(=O)C1(CC(O)CO)CC1 (centres undefined)	none (no result: HEK293 tox, hNpr1 antagonist, Luciferase inh, NIH3T3 tox)
Cc1ccccc1CNC[C@H]1Cn2cc(-c3ccccc3)nc2CO1	HEK293 tox 100µM, NIH3T3 tox inconclusive
COc1ccc(CCNC(=O)CC(c2ccccc2OC)c2c[nH]c3ccccc23)cc1OC (centres undefined)	HEK293 tox inconclusive, NIH3T3 tox inconclusive
COc1ccc(N2CC(c3noc(-c4ccc(C(C)(C)C)cc4)n3)CC2=O)cc1OC (centres undefined)	HEK293 tox 40µM, hNpr1 antagonist inconclusive, Luciferase inh inconclusive, NIH3T3 tox inconclusive
CSCCCN1CC[C@@H](NC(=O)c2ccncc2)[C@H](O)C1	none
CC(C)NC(=O)c1nc(-c2ccc(F)cc2)c2ccccn12	HEK293 tox inconclusive, NIH3T3 tox inconclusive
C[S+](=O)([O-])c1ccc(-c2ncc3c(n2)OCCN(Cc2ccc(F)cc2F)C3=O)cc1	HEK293 tox inconclusive
COCCOC(=O)N1CCC(COc2ccc3c(cnn3CCC(=O)O)c2)CC1	GPT2 inhibitor inconclusive, NIH3T3 tox inconclusive
CN1CCC(C(=O)N[C@@H]2CN(c3ncccn3)C[C@H]2CO)CC1	none
Fc1ccc(CNc2cc3c(cn2)NCCN(Cc2ccccc2)C3)cc1	HEK293 tox inconclusive, GPT2 inhibitor inconclusive, NIH3T3 tox inconclusive
CN(C)c1cccc(-c2nc(N3CCOCC3)cc3c2CN(Cc2cnn(C)c2)C3=O)c1	HEK293 tox inconclusive, NIH3T3 tox 44.7µM
O=C(c1ncccc1F)N1CCCn2ccnc2C1c1ccccc1 (centres undefined)	none
O=C(NCc1cccnc1)c1nc(-c2ccccc2)cc2[nH]ccc12	HEK293 tox 89.1µM, NIH3T3 tox inconclusive
O=C(C1CCCN([S+](=O)([O-])c2cccc(C(F)(F)F)c2)C1)N1CCC(N2Cc3cccn3C2=O)CC1 (centres undefined)	HEK293 tox inconclusive, NIH3T3 tox inconclusive (no result: hNpr1 antagonist, Luciferase inh)
O=C(c1ccc(CN2C(=O)NC3(CCS(=O)(=O)CC3)C2=O)cc1)N1CCCC1	none
O=C(c1ccc(F)cc1)N1Cc2[nH]cnc2C[C@H]1c1nc(-c2ccc3c(c2)OCO3)no1	HEK293 tox inconclusive, Luciferase inh 32µM, NIH3T3 tox inconclusive
CC1=C[C@@H](CNC(=O)c2ccco2)[C@H](C(C)C)C[C@H]1CC(=O)N(C)Cc1ccccc1	HEK293 tox inconclusive, NIH3T3 tox 100µM
Cc1ccc2nc([C@H]3CCN(Cc4ccc(C(F)(F)F)cc4)C3)[nH]c2c1	HEK293 tox 28µM, hNpr1 antagonist inconclusive, GPT2 inhibitor inconclusive, NIH3T3 tox 35µM
CCOc1ccccc1CNC(=O)c1noc(-c2ccc(C)cc2)n1	HEK293 tox inconclusive, Luciferase inh inconclusive, NIH3T3 tox inconclusive
COc1cccc(-c2ccc(C(=O)N3CCC(NC(=O)Nc4ccccc4)CC3)cc2)c1	HEK293 tox 25µM, NIH3T3 tox inconclusive (no result: hNpr1 antagonist, Luciferase inh)
CCCn1cc(CNC(=O)c2cc3c(s2)CCC(C)C3)cn1 (centres undefined)	HEK293 tox inconclusive, hNpr1 antagonist inconclusive, Luciferase inh 32µM, NIH3T3 tox inconclusive
Cn1cc(-c2cn(C)c(=O)n3cc(CNc4ccccc4)nc23)cn1	Luciferase inh inconclusive, NIH3T3 tox inconclusive
NC(=O)CCNC(=O)C1=C[C@@H](NC(=O)c2cccc(F)c2)[C@@H](O)[C@H](O)C1	GPT2 inhibitor inconclusive
CC1CCN(C(=O)Cn2ccn3nc(-c4ccc(F)cc4)c(CO)c3c2=O)CC1	HEK293 tox inconclusive
O=C(NCCC1CCN(C(=O)Nc2cc(F)cc(F)c2)CC1)c1ccccc1	HEK293 tox inconclusive, Luciferase inh 28µM
O=C1c2cc(N3CCOCC3)nc(-c3ccc(CO)cc3)c2CN1Cc1ccccc1	NIH3T3 tox inconclusive
Cn1cnc2ccc(-c3cccc(O)c3)nc2c1=O	HEK293 tox inconclusive, GPT2 inhibitor inconclusive, Luciferase inh inconclusive, NIH3T3 tox inconclusive
CN1CCN(C(=O)c2ccc(-c3ccc(N4CCCCC4)nc3)cc2)CC1	HEK293 tox inconclusive, Luciferase inh 22µM, NIH3T3 tox inconclusive
Cc1ccc(-c2ccccc2CN2CCC(C(=O)NC3CCCC3)CC2)cc1Cl	none (no result: hNpr1 antagonist, GPT2 inhibitor, Luciferase inh)
COc1ccc(NC(=O)c2cc(-c3ccc[nH]3)n[nH]2)cc1F	Luciferase inh 16µM
CC(C)C[C@@H]1N[C@H](C(=O)N2CCOCC2)Cc2cn(Cc3nccn3C)c3cccc1c23	none
Cc1cnc(-c2ccccc2)n1CCNC(=O)C1COc2ccccc2O1 (centres undefined)	none
